# Screens from PubChem.
# Most compounds without a hit are left out; they make up all but 2.6% or so of the library.
# TGFb SMAD3 inh: TGF-b pathway inhibition; hit rate 1.2% among 410,000; AID 588855; Potency, µM (top dose mostly 46.1 µM), hits mostly inhibitors; HepG2 CAGA-GFP TGF-b/SMAD3 reporter, GFP fluorescence, 18 h; TGF-beta stimulated, 500 pg/mL final; note: nearly all actives have a fitted effect of over 65% in size
#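 Smad-responsive CAGA-GFP expression was quantified in HEPG2 cells exposed to compounds and 500 pg/mL final TGF-beta for 18 h at 37 degrees C; unstimulated wells defined full inhibition.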
# Giardia kill: Giardia lamblia killing | hit rate 0.15% among 340,000 | Giardia lamblia trophozoite viability | activity change, % at 7.66 µM, hits read low; in the data active = activity change below about -80%; inconclusive = between about -30% and that limit;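 note: parasites exposed to compound for two days anaerobically before the ATP read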
#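 Giardia lamblia trophozoites (100 cells/well) were incubated with compounds for 48 h at 37 deg C under anaerobic conditions. Viability was read as ATP content by one-step luminescence after 15-30 min at room temperature.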
# S2 tox: reduces viability in counter-screen for ATXN expression inhibitors; S2 cells (HEK-293 line with an ATXN2-luciferase reporter) viability, CellTiter-Fluor protease fluorescence, 24 h; Potency, µM (titrated, usually from 56.7 µM), actives largely listed as cytotoxic; hit rate 0.49% among 400,000; note: nearly all actives have a fitted effect of over 40% in size
# HepG2 tox: HepG2 cytotoxicity, counter-screen for TGF-b inhibitors; HepG2 CAGA-GFP viability, ATP luminescence, 18 h; Potency, µM (titrated, usually from 46.1 µM), most hits filed as cytotoxic; hit rate 0.76% among 410,000; AID 588856
#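 HepG2 CAGA-GFP cells (1000/well, DMEM with 1% FBS) received compound, then TGF-beta at 500 pg/mL final, and were incubated 18 hours at 37 degrees C. Viability was read by CellTiter-Glo luminescence. Media-only wells were set as complete cell-killing and DMSO as no toxicity.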
# uPA surface inh: cell surface uPA generation inhibition. cell surface uPA generation assay, qHTS. Potency, µM (highest dose often 38.3 µM), hits mostly inhibitors. hit rate 0.31% among 330,000. AID 540303; active = well fitted inhibition curve with a large enough effect; inconclusive = small, poorly fitted or top-dose-only effect; inactive = no such curve, though single readings can be large or run the other way; tested in mouse RAW 264.7 cells; note: nearly all actives have a fitted effect of over 55% in size
# ATXN2 expr inh: ATXN2 expression inhibition | HEK-293 ATXN2-luciferase reporter, luminescence, 24 h | Potency, µM (series often up to 57 µM), hits mostly inhibitors | hit rate 0.72% among 360,000; note: nearly all actives have a fitted effect of over 55% in size
#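 qHTS (up to 57 uM final) was run with 24 h compound exposure of reporter cells at 37 °C. Each well was multiplexed: SteadyGlo luminescence measured ATXN2-luciferase expression after a fluorogenic Gly-Phe-AFC viability readout (25 uM final).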
# Numbers stand for hits; 0 = inactive; ? = inconclusive; - = no result given. Unless noted, calls come from the whole dose curve; as a rule, active = well fitted curve in the direction sought with a large enough effect; inconclusive = small, poorly fitted or top-dose-only effect, or another doubt; inactive = no such curve, though single readings can be large; an effect the other way counts as inactive or inconclusive.
SMILES,TGFb SMAD3 inh,Giardia kill,S2 tox,HepG2 tox,uPA surface inh,ATXN2 expr inh
CCOC(=O)CS(=O)(=O)c1nc(-c2ccc(F)cc2)cc(C(F)(F)F)n1,?,0,-,0,0,?
CCOC(=O)c1nc2sc(C)c(C)c2c(=O)[nH]1,0,0,0,0,0,0
CCOC(=O)c1cccc(NS(=O)(=O)c2cc(-c3cnc(C4CC4)o3)ccc2C)c1,17.8µM,-,?,0,-,0
O=C(CCCCCCCCC#CI)Oc1ccccc1,-,-,0,-,-,0
CN(C)C(=O)CSc1cccc2cccnc12,?,0,?,7.1µM,0,?
Cc1ccc(CN=c2c([N+](=O)[O-])nn(-c3ccc(Cl)cc3)n2O)cc1,0,?,0,0,0,-
Cc1ccc(NC(=O)COc2ccc(/C=C3/SC(=Nc4ccccc4)N(Cc4cccnc4)C3=O)cc2)cc1,0,0,?,0,0,14.1µM
CC(=O)Oc1ccc(-c2nc(-c3ccccc3)no2)cc1,0,-,-,0,-,-
C1=C/C(=C2/C=Cc3ccccc32)c2ccccc2N1,?,-,-,0,-,-
NC1=NC[C@H](CC2CCCCC2)N1CCc1cc(C(F)(F)F)cc(C(F)(F)F)c1,?,0,?,20µM,0,?
COC(=O)c1ccc2c(c1)C(C)(C)C(/C=C/c1ccc(OC)c(OC)c1OC)=[N+]2C,10µM,0,?,0,0,25µM
CC(=O)N(C1=C(N)C(=O)c2ccccc2C1=O)C(C)C,0,0,0,0,0,0
C[C@@]12C(C[C@H](O)[C@@]34C[C@@H](CCC13)[C@@H](CO)C4=O)[C@](C)(C(=O)O)CC[C@@H]2O (stereo partly drawn),0,-,0,0,-,0
O=c1c(Cl)c(Cl)cnn1Cc1nnc(-c2ccccc2Br)o1,15.8µM,0,-,0,0,?
O=C(NCCCN1CCOCC1)c1ccc2c(c1)N(Cc1c(F)cccc1Cl)C(=O)c1ccccc1S2,?,0,?,0,4.5µM,-
O=C(C=Cc1ccc(/C=C/C(=O)Nc2ccc(C3=NCCN3)cc2)cc1)Nc1ccc(C2=NCCN2)cc1,-,-,-,-,-,0
NC(=O)c1nsc(C(=O)N(CC(=O)NC2CCCCC2)Cc2ccc3c(c2)OCO3)c1N,0,0,-,0,-,-
COc1ccc(C(C)=O)cc1CC1(C)C(=O)Nc2ccc(OC(F)(F)F)cc21 (stereo not drawn),0,-,0,0,-,0
CCc1nc2cc(C(=O)N(C)CC3COCCO3)cc(NC(=O)c3ccccc3OC)c2n1C (stereo not drawn),-,-,0,-,-,-
CCCC(=O)Nc1ccc2c(c1)C(=O)NC2=O,0,0,0,0,0,0
CCCC[C@@H]1CNCCN1CCc1cc(C(F)(F)F)cc(C(F)(F)F)c1,?,0,35µM,0,0,?
C[C@@H]1C[C@H]2C3C[C@H](F)C4=CC(=O)C=CC4(C)[C@@]3(F)[C@@H](O)CC2(C)[C@@]1(O)C(=O)COC(=O)C(C)(C)C (stereo partly drawn),-,-,0,-,-,-
O=C(CN1C(=O)c2ccccc2S1(=O)=O)c1ccc(Cl)cc1Cl,0,0,0,0,0,2µM
O=C(c1ccc([N+](=O)[O-])o1)N1CCN(c2nc3c(Cl)cccc3s2)CC1,?,?,?,0,0,0
c1cnc2cc3c(cc2n1)C1CNCC3C1,-,-,0,-,-,0
SMILES,TGFb SMAD3 inh,Giardia kill,S2 tox,HepG2 tox,uPA surface inh,ATXN2 expr inh
O=S(=O)(c1ccc(F)cc1)N1CCN(c2nc(-c3ccccc3)nc3cc(Cl)ccc23)CC1,0,0,-,0,-,-
O=C(NC1CCCCC1)c1ccc(CSc2nc3cccnc3n2Cc2cccc(F)c2)cc1,?,-,?,0,-,?
CN(C)CCN(C(=O)c1ccc2ccccc2c1)c1nc2cc3c(cc2s1)OCCO3,0,0,0,0,0,0
Cc1cc(C(=O)c2ccccc2)cc(C)c1O,0,0,?,0,0,0
CC[C@]12c3[nH]c4cc(CCC(=O)N(C)C)ccc4c3CCN1C(=O)[C@@H](CC(=O)NCCC1=CCCCC1)C[C@@H]2C(=O)N1CCN(C(=O)c2ccco2)CC1,0,0,0,0,0,0
Oc1ccc(Br)cc1-c1nc2cnccn2c1NC1CCCC1,0,0,0,11µM,0,0
COc1ccc(S(=O)(=O)N2CCCOC2CNC(=O)C(=O)NCCCN2CCOCC2)cc1C (stereo not drawn),0,0,0,1.41µM,0,0
C=CCNCC(=O)N1N=C(c2ccc3ccccc3c2)CC1c1ccc(OC)cc1 (stereo not drawn),0,0,0,0,0,0
COc1ccc(-n2c(C)cc(C(=O)CN3C(=O)NC4(CCCc5sccc54)C3=O)c2C)cc1 (stereo not drawn),?,0,0,0,11µM,-
COc1cc(C(=O)Nc2cccc(C)n2)ccc1OCC(=O)N1CCOCC1,0,0,0,0,0,0
C=C(C)COc1ccc(-c2[nH]ncc2-c2ccccc2OC)c(O)c1,?,0,?,18µM,0,?
CCc1cccc(C)c1Nc1c(-c2ccc(N(C)C)cc2)nc2cnccn12,16µM,-,?,16µM,-,?
COc1ccc(C(=O)Nc2ccccc2C(N)=O)cc1,0,?,0,0,-,0
COC(=O)c1cn(CC(=O)N2C(C)CCCC2C)c2ccccc12 (stereo not drawn),0,0,0,0,0,0
CC1=C(CC(=O)c2ccccc2)C(=O)c2ccccc2C1=O,6.3µM,0,0,6.3µM,0,0
CC(c1ccccc1)N1C(=O)/C(=C/c2ccncc2)SC1=S (stereo not drawn),?,0,22.4µM,0,?,-
COc1cc2c(NC3CCN(C)CC3)nc(N3CCCN(C)CC3)nc2cc1OCCCN1CCOCC1,10µM,-,-,0,-,-
Cc1ccc(O)c(-c2cc3ccccc3[nH]2)c1,15.8µM,0,0,0,0,0
CN(C)c1ccc(/C=C2\NC(=O)NC2=O)cc1,0,-,-,0,-,-
COc1cc(Nc2nc(SCc3ccccc3F)nc3ccccc23)cc(OC)c1,?,-,-,0,-,-
COc1cc(-c2nc(-c3ccccc3)c(-c3ccc(Br)cc3)[nH]2)cc(OC)c1O,12.6µM,-,?,0,-,?
O=S(=O)(Nc1cccc2cccnc12)c1ccc2ccccc2c1,?,0,-,0,-,-
COCc1ccc(C(=O)N2CCOc3c(cc(-c4cc(C)c5cccc(OC)c5n4)cc3OC)C2)o1,-,-,0,-,-,-
Cc1ccc(-c2nc(NCCCN(C)C)c3ccccc3n2)cc1,0,-,0,0,-,-
Cc1cnc(-n2ncc(C(=O)N(CCO)C(C)C)c2-c2cccs2)nc1-c1ccc(F)cc1,-,-,0,-,-,-
SMILES,TGFb SMAD3 inh,Giardia kill,S2 tox,HepG2 tox,uPA surface inh,ATXN2 expr inh
Cc1cc(N2CCN(C)CC2)nc2ccc(NC(=S)N3CCN(c4cccc(Cl)c4)CC3)cc12,0,-81,0,0,0,0
O=C(c1ccc([N+](=O)[O-])o1)N1CCc2ccccc21,0,-88.1,0,0,0,0
Nc1ccc(-c2nc3c(Cl)cc(N)cc3[nH]2)cc1,0,0,0,0,0,10µM
CN1/C(=C/c2cc[n+](C)c3ccccc23)C=Cc2ccccc21,?,0,?,0,?,3.8µM
COc1cc(/C=C2\Oc3cc(O)ccc3C2=O)ccc1O,0,0,-,0,6.31µM,0
O=C(Nc1ccc(F)cc1F)c1csc(-c2ccccc2)n1,0,0,0,0,0,0
O=c1cc(/C=C/c2ccc([N+](=O)[O-])cc2)c2ccccc2[nH]1,0,-,-,0,-,-
